According to PubChem BioAssay (NCI):
The panel holds about 83,000 compounds, 20% with a hit somewhere; the sample as a whole holds those more often.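 How to read the values: 0–100, growth inhibition (40 = 60% inhibited); 0, no net growth; -100 to 0, cell death (-40 = 40% of starting cells died; -100 = all dead).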 Values without a mark were called inactive. The source made the active and inactive calls. How the source made its calls: active means growth percent below 10; inactive means the rest.

Experiments:
Test in all cases: NCI-60 one-dose screen, 48 h (100 = growth as untreated, 0 = no growth, -100 = all killed)
Settings in all cases: 10 µM
[1] = test system: SN12C renal
[2] = test system: UO-31 renal
[3] = test system: TK-10 renal
[4] = test system: ACHN renal
[5] = test system: CAKI-1 renal
[6] = test system: A498 renal
[7] = test system: CCRF-CEM leukemia
[8] = test system: MOLT-4 leukemia
[9] = test system: SR leukemia
[10] = test system: RPMI-8226 leukemia
[11] = test system: OVCAR-8 ovarian
[12] = test system: OVCAR-5 ovarian
[13] = test system: OVCAR-4 ovarian
[14] = test system: SK-OV-3 ovarian
[15] = test system: IGROV1 ovarian
[16] = test system: OVCAR-3 ovarian
[17] = test system: HS 578T breast
[18] = test system: NCI/ADR-RES ovarian
[19] = test system: EKVX NSCLC

SMILES | growth [1] [%] | growth [2] [%] | growth [3] | growth [4] | growth [5] | growth [6] | growth [7] | growth [8] | growth [9] | growth [10] | growth [11] | growth [12] [%] | growth [13] | growth [14] | growth [15] | growth [16] | growth [17] | growth [18] | growth [19]
CC(C)C(C)C(N)C(=O)O (stereo not given) | 106 | 85.6 | 95.4% | 99% | 99% | 109% | 95.1% | 93% | 93.7% | 99.6% | 105% | 114 | 115% | 96% | 101% | 111% | 117% | 107% | –
Cn1c([N+](=O)[O-])cnc1C=C1C(=O)c2ccccc2C1=O | 42.9 | 20.7 | 48.8% | 37.4% | 37.3% | 70.1% | 18.4% | 21.8% | 7.25% (active) | 40.6% | 7.11% (active) | 61.3 | 56.8% | 54% | 13.8% | 38.1% | 26.4% | 44.5% | –
CCCCOCC(=O)NC(NP(=O)(N(C)C)N(C)C)C(Cl)(Cl)Cl (stereo not given) | 110 | 92 | 134% | 143% | 92.3% | 118% | – | 99.5% | 111% | 100% | 62.8% | – | 116% | 124% | – | 98% | 113% | 105% | 98.1%
Cc1cc(C)c(/C=C2\C(=O)Nc3ccc(NC(=O)CCCCCCC(=O)NO)cc32)[nH]1 | 44 | 66 | 10.6% | – | 68.7% | -9.05% (active) | 23.9% | 13.2% | 22.1% | 40.6% | 17.7% | 15.9 | 50.5% | 31.3% | 37.9% | 19.4% | 21.6% | 92.1% | –
C[C@@H]1C(=O)N(C[C@H](Cc2ccccc2)NC(=O)OCc2ccccc2)[C@]1(Cc1ccccc1)C(=O)OCc1ccccc1 | – | 16.4 | 29.1% | 32.2% | 32.2% | 37.7% | 52.6% | -0.259% (active) | 35.2% | 30.1% | 40.7% | 65.8 | 22.1% | 54.8% | 69.5% | 61.3% | 78.8% | 27% | 34%
Cc1nc2sccn2c1-c1csc(Nc2cccc(Cl)c2C)n1 | 59.4 | – | 54.6% | 60.3% | 51.4% | 36.1% | 47.1% | 40.2% | 17.7% | 45% | 65.6% | 77.9 | 45.7% | 79.1% | – | 64.3% | 53.1% | 41.6% | –
Nc1c(C(=O)Nc2ccccc2F)sc2nc3c(cc12)C(=O)CCC3 | 49.8 | 76 | 59.7% | 65.4% | 4.36% (active) | -1.01% (active) | – | 73.6% | 36.7% | 52% | 58.6% | 71.1 | – | 13.6% | – | 16.8% | 37.2% | -4.39% (active) | 56.3%
Cc1ccc(S(=O)(=O)N2CCc3ccccc3CC2)cc1 | 85.3 | 70.2 | 74.2% | 85.5% | 78.7% | 87.4% | – | 80.5% | 84.8% | 42.3% | 79.2% | 94.3 | 44.8% | 96.3% | 104% | 103% | 109% | 69.8% | 22%
CCc1ccc(-c2nnc(COc3ccc(-c4nc5ccccc5[nH]4)cc3OC)o2)cc1 | 21.7 | 56.8 | 16.7% | -13.9% (active) | 60.1% | 88.8% | 61.8% | 71.8% | -8.81% (active) | 52.1% | 40.9% | 96.6 | -36.2% (active) | 100% | 53.6% | 4.63% (active) | – | 69.2% | –
CC(C)/C(=N/O)c1ccccc1 | 102 | – | 104% | 107% | 107% | 113% | 103% | 94% | 107% | 111% | 110% | 103 | 111% | 122% | 118% | 130% | 118% | 107% | 102%
NC1CCC(Nc2nc(NCc3ccc(-c4ccccc4O)nc3)c3ncn(C4CCCC4)c3n2)CC1 (stereo not given) | – | 14.2 | 0.221% (active) | -3.2% (active) | 14.1% | -82.1% (active) | -5.6% (active) | -11.2% (active) | -41.3% (active) | -28% (active) | 7.26% (active) | 19.3 | 6.5% (active) | 8.5% (active) | 8.35% (active) | -6.34% (active) | 8.94% (active) | 10.3% | -20.1% (active)
Cc1ccc2nc(-c3ccc(OCC(=O)N=Nc4c(O)[nH]c5ccccc45)cc3)[nH]c2c1 | 57.3 | 96.1 | 103% | – | 93.4% | 93.2% | 9.27% (active) | 39.6% | -17.5% (active) | 25.7% | 18.5% | 104 | 11.6% | 99.5% | 85.8% | 26.5% | 91.5% | 89.9% | –
CCOC(=O)c1cc2c(n1Cc1cc(OC)cc(OC)c1)-c1oncc1CC2 | 40.9 | 19.4 | 53.2% | 47.1% | 29.2% | 24.9% | 13.2% | 23.6% | 18% | 39.5% | 26.8% | 49 | 48.9% | 5.06% (active) | 14.3% | -51.2% (active) | – | 0.862% (active) | 34.5%
